From PubChem BioAssay (NCI)
Several values for one entry are separate records, joined by “and”; a condition that tells them apart may be missing. Equal entries are not always repeated. Compounds without any hit were thinned out: in the full panel of roughly 79,000, 15% have a hit. Activity calls are given as the source filed them. No stated cut-off is given here; in the data, active means growth inhibition above about 70%; inactive means the rest.

What was measured:
[1] = NCI Yeast Anticancer Drug Screen. Data for the rad50 strain (AID 155);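 further: 0% = growth of vehicle-only cultures of the same strain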; conditions: S. cerevisiae rad50 strain growth inhibition; at 50.0 µM; hits give high values
Outline: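 Yeast carrying a defined DNA repair defect were exposed to test compounds, and growth was compared with vehicle-treated controls to give percent inhibition.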

[2] = NCI Yeast Anticancer Drug Screen. Data for the mec2-1 strain (AID 157); conditions: S. cerevisiae mec2-1 strain, at 50.0 µM, hits give high values
Outline: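 Compounds were applied to mec2-1 yeast cells. Their growth was then compared with that of vehicle-treated cultures to give growth inhibition.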

[3] = NCI Yeast Anticancer Drug Screen. Data for the sgs1 mgt1 strain (AID 161);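 further: 0% = growth of cultures given vehicle only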; conditions: S. cerevisiae sgs1 mgt1 strain, at 50.0 µM, hits give high values
Outline: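 Compounds are added to genetically altered yeast, and growth is compared with cultures given vehicle alone to give percent inhibition.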

[4] = NCI Yeast Anticancer Drug Screen. Data for the cln2 rad14 strain (AID 165);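 further: 0% = growth equal to vehicle treated cultures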; conditions: S. cerevisiae cln2 rad14 strain, at 50.0 µM, hits give high values
Outline: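 Strain: cln2 rad14 yeast, altered in cell cycle control and DNA damage repair. Read-out: growth inhibition vs vehicle.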

[5] = NCI Yeast Anticancer Drug Screen. Data for the bub3 strain (AID 167); conditions: S. cerevisiae bub3 mutant strain, at 50.0 µM, hits give high values
Outline: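 Compounds were applied to a genetically altered yeast strain carrying a cell-cycle control defect. Growth inhibition was scored against vehicle-treated controls.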

[6] = NCI Yeast Anticancer Drug Screen. Data for the mlh1 rad18 strain (AID 175); conditions: S. cerevisiae mlh1 rad18 strain growth inhibition; at 50.0 µM; hits give high values
Outline: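 A repair-deficient yeast strain is exposed to test compound, and growth is scored relative to vehicle-treated controls.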

Measured: growth inhibition

CCCCCCCCCCCCCCCCOc1ccc(S(=O)(=O)F)cc1C(=O)Nc1ccc(S(=O)(=O)Nc2cccc3ccccc23)cc1
inactive: [1] 3.3% | [2] 1.9% | [3] -2.75% | [4] -3.05% | [5] -0.3% | [6] 5.35%

N#CC(C#N)=Cc1ccc(Cl)cc1
inactive: [1] 13.6% and 9.25% | [2] -2.05% and -21.4% | [3] 8.5% and 19.9% | [4] 3.45% and -9.95% | [5] -8.1% and 0.15% | [6] 20.7% and 20.1%

CN(Cc1cnc2nc(N)nc(N)c2n1)c1ccc(C(=O)NC(CCC(=O)NC(CC(P(=O)(O)O)P(=O)(O)O)C(=O)O)C(=O)O)cc1 (stereo not given)
inactive: [1] -19.6% | [2] -14.6% | [3] -8.05% | [4] 16.6% | [5] 5.75% | [6] -21.9%

COC(=O)Nc1nc2ccccc2[nH]1
inactive: [1] -18.6% | [2] -4.4% | [3] -13% | [4] 4.2% | [5] 2.45% | [6] 7.15%

CC1(C)N=C(N)N=C(N)N1c1ccc(CCCCc2ccccc2S(=O)(=O)F)c(Cl)c1
active: [1] 99.5% | [2] 99.7% | [3] 99.7% | [4] 99.4% | [5] 99.5% | [6] 99.7%

CCN1CCC2(CC1)COCc1ccccc12
inactive: [1] 18.3% | [2] 7.8% | [3] 16.4% | [4] 4.15% | [5] 3.15% | [6] 29.6%

C[N+](C)(C)NP(=O)(N[N+](C)(C)C)c1ccccc1
inactive: [1] 3.2% | [2] -8.15% | [3] -19.3% | [4] 11.6% | [5] 1.95% | [6] -11.1%

O=C1C[C@@H]2OCC=C3C[N+]4([O-])CC[C@]56c7ccccc7N1[C@H]5[C@H]2[C@H]3C[C@@H]64 (stereo not given in full)
inactive: [1] -4.85% and -6.5% | [2] -7.75% and -6.3% | [3] 2.05% | [4] 0.9% | [5] 25.4% | [6] -3.15% and -3.7%

O=C(O)C(O)C(O)C(O)C(O)C(O)C(O)CO.[Cd] (stereo not given)
inactive: [1] 29.4% and 27.9% | [2] 15.2% and 26.5% | [3] 20.2% and 20.4% | [4] 19.4% and 28.7% | [5] 4.6% and -7.8% | [6] -1.55% and 0.55%

O=C(NP(=O)(N1CC1)N1CC1)c1cc(I)ccc1I
inactive: [1] -2.1% | [2] -1.7% | [3] 1.25% | [4] -27.7% | [5] 12.9% | [6] -14.3%

N#CC(C#N)=Cc1ccccc1F
inactive: [1] 15.5% | [2] 7.1% | [3] 12.2% | [4] 15.2% | [5] 10.6% | [6] 12.7%

Nc1nnc[se]1
inactive: [1] 7.85% | [2] 5.35% | [3] -8.1% | [4] -1.55% | [5] -4.2% | [6] -1.6%

NC(=O)C(CCN1CCCCC1)(c1ccccc1)c1ccccc1
inactive: [1] -9.6% | [2] -14.9% | [3] 5.65% | [4] -35.4% | [5] -8.8% | [6] -8.25%

Cc1cc(N(CCCl)CCCl)ccc1C=Nc1ccc(F)cc1[N+](=O)[O-]
inactive: [1] 4.3% | [2] 3.1% | [3] 2.65% | [4] 1.65% | [5] -8.45% | [6] 18.7%

C[CH2][Sn](=[O])[c]1ccccc1
inactive: [1] -21.9% | [2] -17.6% | [3] 3.3% | [4] 10.3% | [5] -0.9% | [6] -23.4%

Fc1ccc(C2(N3CCC4(CC3)OCCO4)CCCCC2)cc1
inactive: [1] -8.05% | [2] 9% | [3] 14.1% | [4] -15.5% | [5] 0.1% | [6] 5.6%

Cc1nccn1-c1ccc(Cl)cc1N=Cc1ccc(N(CCCl)CCCl)cc1Cl
active: [6] 71.5%
inactive: [1] 38.4% | [2] 47.5% | [3] 68.5% | [4] 33.8% | [5] 43%

O=C(COc1ccc(Cl)c(Cl)c1)Nc1ccc[n+](Cc2c(Cl)cccc2S(=O)(=O)F)c1
inactive: [1] 14.8% | [2] 22.1% | [3] -17.7% | [4] 39.9% | [5] -1.5% | [6] 5.35%

[Br][Co][Br].[NH-]CC[NH-].[NH-]CC[NH-]
inactive: [1] 28.4% | [2] 15.6% | [3] 18.4% | [4] -6.95% | [5] 22.9% | [6] 17.8%

[N-]=[N+]=NP1(=O)OC(c2ccccc2)=CCN1c1ccccc1 (stereo not given)
inactive: [1] -9.2% | [2] -9.5% | [3] -8.45% | [4] 20.7% | [5] 8.65% | [6] -4.1%

O=CNNC(=O)C(Cl)Cl
inactive: [1] 4.25% | [2] -11.9% | [3] -10.1% | [4] -31.3% | [5] -3.45% | [6] 8.9%

NC(=NC(c1ccccc1)c1ccccc1)N[N+](=O)[O-]
inactive: [1] -4.1% | [2] 5.3% | [3] -12.6% | [4] 2.95% | [5] 7.45% | [6] -17.9%

O=[As](O)(O)c1ccc(F)cc1
inactive: [1] 3.45% | [2] 9.8% | [3] -4.35% | [4] 14.6% | [5] 9.3% | [6] 2.95%

C#CCN1C(=O)CN2C(Cl)(Cl)C2(c2ccccc2)c2cc(Cl)ccc21 (stereo not given)
inactive: [1] 20.1% | [2] 16.1% | [3] -13.4% | [4] -1.8% | [5] 3.35% | [6] 37.6%

CC(=O)OC1CCC2C3CCC4CC5(CCC4(C)C3CCC12C)CO5 (stereo not given)
inactive: [1] -2.45% | [2] -10.7% | [3] -26.2% | [4] 1.2% | [5] 1.75% | [6] 1.2%

CNC(=O)Oc1ccc(C=Nc2cccc([N+](=O)[O-])c2)cc1
inactive: [1] 2.9% | [2] 37.4% | [3] 14.7% | [4] 0.65% | [5] 34.9% | [6] 32.5%

CCN(CCCl)c1cc(CN(C)C)cc(NC(=O)c2cc(C(=O)Nc3cc(CN(C)C)cc(N(CC)CCCl)c3)n(C)n2)c1
inactive: [1] 60.2% | [2] -10.3% | [3] 27.9% | [4] 20% | [5] -3.3% | [6] 3.05%

CC(Cl)C(=O)OC(C)(C)Cl (stereo not given)
inactive: [1] 19.9% | [2] 25.7% | [3] 11.7% | [4] 11.1% | [5] 17% | [6] 3.05%

CNC(=O)c1cn(C2OC(CO)C(O)C2O)c2ncnc(N)c12 (stereo not given)
inactive: [1] -5.95% | [2] 8.3% | [3] 4.7% | [4] -1.25% | [5] -1.05% | [6] 5.65%

CC1CCC(OC(=O)CCl)CC1 (stereo not given)
inactive: [1] 18.1% | [2] 19.4% | [3] 13.3% | [4] 7.45% | [5] 8.95% | [6] -8.75%

CCNC(=O)CCl
inactive: [1] 3.75% | [2] 1.2% | [3] 21.4% | [4] -2% | [5] -0.9% | [6] 10.4%

CCCCCCCCCl
inactive: [1] 14.7% | [2] -4.7% | [3] 7.75% | [4] 20.1% | [5] 8.4% | [6] -8.5%

c1ccc(CN2C3CCCC2CC(c2ccccc2)C3)cc1 (stereo not given)
active: [1] 79.8% | [3] 80.3% | [4] 71.8% | [6] 85.5%
inactive: [2] 63.9% | [5] 65.7%

CCOC(=O)C(Br)Br
inactive: [1] 20% | [2] -2.7% | [3] -13.9% | [4] 22.2% | [5] 23.3% | [6] 10.6%

COc1ccc2c(c1O)[C@@]13C=C(O)C(=O)C=C1[C@@H](C2)N(C)CC3
inactive: [1] 40% | [2] 4.6% | [3] 11.6% | [4] 23.6% | [5] -2.6% | [6] -47.9%

O=c1c(O)c(-c2ccccc2)oc2ccccc12.[Zn+2]
inactive: [1] -6.95% | [2] 7.25% | [3] 20.2% | [4] -41% | [5] 24.9% | [6] 27.6%

CNC(=O)c1cc(N(CCCl)CCCl)c([N+](=O)[O-])cc1[N+](=O)[O-]
inactive: [1] -3.15% | [2] -17.5% | [3] -6.05% | [4] 10% | [5] -3.15% | [6] 19.4%

Fc1ccc(C(Cl)(Cl)Cl)cc1
inactive: [1] -8.9% | [2] -33.5% | [3] 2.75% | [4] -17.2% | [5] -17.1% | [6] 6.2%

O=NN(CS(=O)(=O)O)c1ccccc1
inactive: [1] -5.9% | [2] -3.05% | [3] -1.6% | [4] -29.2% | [5] 6.4% | [6] 0.4%

NS(=O)(=O)c1ccc([As](=O)(O)c2ccccc2)cc1
inactive: [1] 14.2% | [2] -9.35% | [3] 7.85% | [4] 15.7% | [5] 9.5% | [6] -7.75%
